# The list is not random: actives were taken first. Their share in the collection is about 2.8%.
# KKLEB cytotox = reduces viability of KKLEB cystic fibrosis airway cells. KKLEB CF airway cells viability, ATPlite luminescence, overnight; active compounds read low; cells stimulated with P. aeruginosa culture filtrate. activity change (cytotoxicity), % at 5 µM. 360,000 compounds, 0.36% hits. AID 602141;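 active = corrected activity change at or below -50% at 5 µM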
# Shn3 3UTR inh = Schnurri-3 reporter inhibition in Clone20 osteoblasts; AID 588674; inhibition, % at 12.5 µM; 360,000 compounds, 0.52% hits; Clone20 osteoblast Shn3 3'UTR firefly luciferase, 24 h;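 active = mean inhibition of at least 75% with every replicate also reaching 75%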;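 note: 0% = median of neutral control wells and 100% = pilot-screen positive control compound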
# TRPM1 prom inh = MITF TRPM1 promoter inhibition in SK-MEL-5 cells; SK-MEL-5 TRPM1 promoter luciferase, 24 h; inhibition, % at 12.5 µM; 330,000 compounds, 0.83% hits; AID 488899;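 active = mean inhibition across replicates of 60% or more, whatever share of single replicates reaches that level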
# CF NFkB inh = inhibitors of cystic fibrosis induced NF-kB | KKLEB NF-kB-GFP reporter, PAF-induced, GFP fluorescence overnight | inhibition, % at 5 µM | 360,000 compounds, 0.86% hits | AID 588850;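 active = at least 50% inhibition at 5 µM, scaled per plate between neutral and stimulator controls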;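 note: PAF is a Pseudomonas aeruginosa culture filtrate used as stimulus; plate controls were PAF-stimulated DMSO wells for no effect and unstimulated DMSO wells for full effect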
# Peg3 prom inh = reduces Peg3 promoter-driven luciferase expression in HeLa | HeLa PEG-Prom luciferase reporter, luminescence, overnight | 360,000 compounds, 1.7% hits | AID 588405 | inhibition, % at 20 µM;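 active = inhibition of at least 50% at 20 µM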
# HIF-2a block = blocks HIF-2a reporter activity | 360,000 compounds, 0.72% hits | 786-0 RCC cells HIF-2a reporter, luciferase luminescence, overnight | inhibition, % at 18.8 µM;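 active = inhibition of the luminescence signal of 40% or more relative to plate controls, in a single-dose primary screen at 18.75 µM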
# * = called active by the depositor; . = no result shown.
SMILES,KKLEB cytotox,Shn3 3UTR inh,TRPM1 prom inh,CF NFkB inh,Peg3 prom inh,HIF-2a block
Cc1cc(C[n+]2cc(Cl)ccc2N)c2ncccc2c1,-8,64,-6,-5,5,1
NNC(=O)c1ccncc1,-85*,7,-1,-14,-12,-2
Cc1ccccc1-n1nc(-c2cccnc2)cc1C(=O)NN,7,.,-15,12,21,18
CCOC(=O)c1sc(NC(=O)Nc2cccc(Cl)c2)cc1C,-64*,24,-60,60*,-124,-303
CCn1c(SCC(=O)N/N=C/c2ccc(OC)c(OC)c2)nc2ccccc21,-13,26,-9,12,-4,-5
NC(=O)NC(Cc1ccccc1)C(=O)NCCCSc1ccccc1 (configuration not stated),7,6,-20,-3,-5,11
C#CCNC(=O)C1=C[C@@H](c2ccc(C#C)cc2)C[C@@H](OCc2ccc(CO)cc2)O1,-11,-7,-8,18,-29,-31
Oc1c(CN2CCN(c3ccccc3)CC2)cc(Br)c2cccnc12,-4,92*,87*,3,38,17
O=[N+]([O-])c1cc([N+](=O)[O-])c2cccnc2c1Oc1ccccc1O,-11,43,41,16,51*,6
COc1ccc(S(=O)(=O)N2CCCC(C(=O)NC3CC3)C2)cc1OC (configuration not stated),1,0,-4,-15,3,14
Nc1cc2[nH]c(=O)c3ccccc3c2cc1Br,7,0,8,-71,2,-27
CC(C)c1ccc(NC(=O)Nc2nc(C(N)COCc3ccccc3)cs2)cc1 (configuration not stated),-5,93*,.,-13,110*,26
O=C(NC1CCc2ccccc21)c1cc(COc2cncc(Cl)c2)on1 (configuration not stated),5,-8,-32,22,-119,-140
COc1ccccc1N1CCN(C(=O)c2sc3nc(C)nc(N4CCN(c5ccccn5)CC4)c3c2C)CC1,-7,14,12,15,47,10
Cc1cc(O)ccc1N/C=C/c1onc(C)c1[N+](=O)[O-],-52*,-60,-21,37,-234,-171
NC(Cc1ccc(C(F)(F)F)cc1)c1csc(Nc2nccc(C(F)(F)F)n2)n1 (configuration not stated),-10,-11,.,-4,92*,15
COc1ccc(CCNC(=O)CCOc2ccc(C(C)(C)C)cc2)cc1OC,-3,-11,-4,5,-26,-61
Cc1nn(-c2ccccc2)c(C)c1C(=O)OCC(=O)Nc1ccccc1Cl,10,-23,.,-2,-15,2
O=C(COC(=O)c1ncc(Cl)c(Cl)c1Cl)Nc1ccc(Cl)cn1,9,-1,27,15,0,6
Cc1cc(C(=O)Nc2nc(-c3ccccn3)cs2)ccc1[N+](=O)[O-],7,33,7,14,-3,-116
O=C(NNc1ccccc1)C(=O)NNS(=O)(=O)c1ccc(CCCl)cc1,3,86*,-2,-2,10,10
CCC(C)(C)C1CCC(NC(=O)c2ccc(S(=O)(=O)N3CCOCC3)cc2)CC1 (configuration not stated),6,23,-10,8,11,7
OCC1OC(Oc2c(Br)cc(Br)cc2Br)C(O)C(O)C1O (configuration not stated),4,3,0,4,-2,10
CC(C)Nc1ncnc2c1ncn2[C@H]1CN(Cc2cccnc2)C[C@@H](CO)O1,-2,5,.,-6,-7,9
O=C(Nc1ccccc1N1CCCCC1)c1ccc([N+](=O)[O-])o1,-18,-11,27,-13,37,10
SMILES,KKLEB cytotox,Shn3 3UTR inh,TRPM1 prom inh,CF NFkB inh,Peg3 prom inh,HIF-2a block
CC(=O)Nc1ccc(S(=O)(=O)N2CCN(C(=O)c3ncoc3-c3ccccc3)CC2)cc1,4,-2,0,5,-5,-16
COc1cc2nc(Nc3ccc(C)c(Cl)c3)nc(N)c2cc1OC,-51*,24,70*,-1,114*,-19
O=S(=O)(/N=S1\CC=CCN1S(=O)(=O)c1ccccc1)c1ccccc1 (configuration not stated),-12,94*,-7,4,0,13
CCN(c1ccccc1)S(=O)(=O)c1c(C)noc1C,8,-12,0,-4,2,0
COCCNC(=O)/C(C#N)=C/c1cccc(/C=C(\C#N)C(=O)NCCOC)c1,2,9,65*,21,20,40
O=C1c2ccc3c4c(ccc(c24)C(=O)N1c1cccc(O)c1)C(=O)N(c1cccc(O)c1)C3=O,-11,.,100*,51*,22,13
O=C(Oc1ccc(Br)cc1C(=O)/C=C/c1ccccc1F)c1ccco1,-10,-8,15,12,50*,19
CC(C)Oc1ccc(S(=O)(=O)N2CCCCC2)cc1NC(=O)C1CCC1,-3,8,-2,14,1,6
CC(C)NC(=O)COc1coc(CN2CCN(C(=O)c3ccco3)CC2)cc1=O,2,3,3,16,4,11
Cc1ccccc1NC(=O)c1cccc2nc3ccccc3nc12,-2,8,66*,-138,33,-10
O=C1C(Cl)=C(NCCCO)C(=O)c2ccccc21,-8,4,84*,8,-12,72*
CC1C(=O)N2CCCc3cc(S(=O)(=O)N4CCN(c5ccc(F)cc5)CC4)cc1c32 (configuration not stated),-20,-11,11,-5,11,-5
OCCCN=c1cc(-c2ccccc2)oc2ccc(Cl)cc12,9,-88,-7,-117,-53,-142
CCCCN1CC(COCc2ccccc2)Oc2cccc(Oc3cc(C)c(C)c(C)c3)c2S1(=O)=O (configuration not stated),-2,90*,13,-14,8,14
O=C(COc1ccccc1[N+](=O)[O-])Nc1ccc(N2CCN(C(=O)c3cccs3)CC2)cc1,-18,36,48,-19,104*,-15
Clc1ccccc1CN(Cc1ccccc1)c1ncnc2nc[nH]c12,-12,6,4,13,35,23
COc1ccc(/C=N/n2c(=O)[nH]c3c([nH]c4ccc(Cl)cc43)c2=O)cc1CN1CCCCC1,13,-15,-5,-12,-6,9
Cc1ccc(Nc2cc(C)nn2-c2nc(C)cc(=O)[nH]2)cc1,32,31,98*,52*,108*,40*
CCOC(=O)C1=CCN(S(=O)(=O)c2ccc(Cl)cc2)C1c1ccccc1 (configuration not stated),-21,8,.,8,15,4
O=C(NCc1ccc2c(c1)OCO2)C1CC(=O)N(CCc2ccc(Cl)cc2)C1 (configuration not stated),2,3,0,-4,4,-12
CC(=O)NC(C)(c1ccccc1)c1nc(-c2ccc(N(C)C)cc2)cs1 (configuration not stated),-6,23,.,5,1,-17
CC1(c2ccccc2Br)NC(=O)N(CC(=O)N2CCc3ccccc3C2)C1=O (configuration not stated),19,2,0,-20,4,11
O=[N+]([O-])c1ccc(N2CCN(Cc3ccccc3)CC2)c2c1no[n+]2[O-],-61*,77,.,42,95*,24

# Screening results deposited in PubChem by several laboratories.
